The structures appear in SMILES notation. Unmarked numbers belong to inactive results.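 The calls were made as follows: active = compounds whose GFP signal falls below 65% of the DMSO control level; inconclusive = fewer than 70 yeast cells counted in the well; inactive = the rest.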

The experiment in a line: TOR branch reporter RPL19A-GFP response – cell-based, S. cerevisiae, third cherry pick, flow cytometry, confirmation (AID 504336).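 Also: median GFP fluorescence of all gated yeast cells by flow cytometry; ratio of well median fluorescence to plate mean of DMSO wells with DMSO = 100%.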 Particulars: S. cerevisiae RPL19A-GFP strain, 3 h, at 10 µM, stronger effect = lower value. Background: A flow cytometer gives signals particle by particle.
Consider `C/C(O)=C(\C#N)C(=O)Nc1cc(Br)ccc1Br`, for which the GFP response relative to DMSO was 97.5%.

With `CN(C)C(=O)Oc1ccnc2cc(Cl)ccc12`, the GFP response relative to DMSO was 102%.

Turning to `Cc1ccc2c(c1N)C(=O)c1ccccc1C2=O`, the GFP response relative to DMSO is 101%.

With `CCN1CCN(c2ncnc3ccc(Br)cc23)CC1`, the GFP response relative to DMSO was 100%.

In the case of `CN1CCN(c2ncnc3ccc(Br)cc23)CC1`, the GFP response relative to DMSO is 99.3%.

Turning to `CN(C)C(=O)Oc1ccc(Cl)c2cccnc12`, the GFP response relative to DMSO was 101%.

(Values after PubChem BioAssay AID504336 (NMMLSC, 2011).)
